Assay outcomes deposited in PubChem by National Center for Advancing Translational Sciences (NCATS).
BAZ2B block: inhibitors of human BAZ2B bromodomain; Q9UIF8; AlphaScreen BAZ2B-H3K14Ac peptide displacement; Potency, µM (highest dose often 114 µM), without a hit: at the top dose activity change, negative = inhibition, usual class: inhibitors; 4.4% of 360,000 active; further: potency means the concentration at half of the fitted maximal effect; on the % scale 0 is the no-effect control and ±100 the full control effect; nearly all actives have a fitted effect of over 60% in size
Target sequence (Q9UIF8 whole entry, looked up): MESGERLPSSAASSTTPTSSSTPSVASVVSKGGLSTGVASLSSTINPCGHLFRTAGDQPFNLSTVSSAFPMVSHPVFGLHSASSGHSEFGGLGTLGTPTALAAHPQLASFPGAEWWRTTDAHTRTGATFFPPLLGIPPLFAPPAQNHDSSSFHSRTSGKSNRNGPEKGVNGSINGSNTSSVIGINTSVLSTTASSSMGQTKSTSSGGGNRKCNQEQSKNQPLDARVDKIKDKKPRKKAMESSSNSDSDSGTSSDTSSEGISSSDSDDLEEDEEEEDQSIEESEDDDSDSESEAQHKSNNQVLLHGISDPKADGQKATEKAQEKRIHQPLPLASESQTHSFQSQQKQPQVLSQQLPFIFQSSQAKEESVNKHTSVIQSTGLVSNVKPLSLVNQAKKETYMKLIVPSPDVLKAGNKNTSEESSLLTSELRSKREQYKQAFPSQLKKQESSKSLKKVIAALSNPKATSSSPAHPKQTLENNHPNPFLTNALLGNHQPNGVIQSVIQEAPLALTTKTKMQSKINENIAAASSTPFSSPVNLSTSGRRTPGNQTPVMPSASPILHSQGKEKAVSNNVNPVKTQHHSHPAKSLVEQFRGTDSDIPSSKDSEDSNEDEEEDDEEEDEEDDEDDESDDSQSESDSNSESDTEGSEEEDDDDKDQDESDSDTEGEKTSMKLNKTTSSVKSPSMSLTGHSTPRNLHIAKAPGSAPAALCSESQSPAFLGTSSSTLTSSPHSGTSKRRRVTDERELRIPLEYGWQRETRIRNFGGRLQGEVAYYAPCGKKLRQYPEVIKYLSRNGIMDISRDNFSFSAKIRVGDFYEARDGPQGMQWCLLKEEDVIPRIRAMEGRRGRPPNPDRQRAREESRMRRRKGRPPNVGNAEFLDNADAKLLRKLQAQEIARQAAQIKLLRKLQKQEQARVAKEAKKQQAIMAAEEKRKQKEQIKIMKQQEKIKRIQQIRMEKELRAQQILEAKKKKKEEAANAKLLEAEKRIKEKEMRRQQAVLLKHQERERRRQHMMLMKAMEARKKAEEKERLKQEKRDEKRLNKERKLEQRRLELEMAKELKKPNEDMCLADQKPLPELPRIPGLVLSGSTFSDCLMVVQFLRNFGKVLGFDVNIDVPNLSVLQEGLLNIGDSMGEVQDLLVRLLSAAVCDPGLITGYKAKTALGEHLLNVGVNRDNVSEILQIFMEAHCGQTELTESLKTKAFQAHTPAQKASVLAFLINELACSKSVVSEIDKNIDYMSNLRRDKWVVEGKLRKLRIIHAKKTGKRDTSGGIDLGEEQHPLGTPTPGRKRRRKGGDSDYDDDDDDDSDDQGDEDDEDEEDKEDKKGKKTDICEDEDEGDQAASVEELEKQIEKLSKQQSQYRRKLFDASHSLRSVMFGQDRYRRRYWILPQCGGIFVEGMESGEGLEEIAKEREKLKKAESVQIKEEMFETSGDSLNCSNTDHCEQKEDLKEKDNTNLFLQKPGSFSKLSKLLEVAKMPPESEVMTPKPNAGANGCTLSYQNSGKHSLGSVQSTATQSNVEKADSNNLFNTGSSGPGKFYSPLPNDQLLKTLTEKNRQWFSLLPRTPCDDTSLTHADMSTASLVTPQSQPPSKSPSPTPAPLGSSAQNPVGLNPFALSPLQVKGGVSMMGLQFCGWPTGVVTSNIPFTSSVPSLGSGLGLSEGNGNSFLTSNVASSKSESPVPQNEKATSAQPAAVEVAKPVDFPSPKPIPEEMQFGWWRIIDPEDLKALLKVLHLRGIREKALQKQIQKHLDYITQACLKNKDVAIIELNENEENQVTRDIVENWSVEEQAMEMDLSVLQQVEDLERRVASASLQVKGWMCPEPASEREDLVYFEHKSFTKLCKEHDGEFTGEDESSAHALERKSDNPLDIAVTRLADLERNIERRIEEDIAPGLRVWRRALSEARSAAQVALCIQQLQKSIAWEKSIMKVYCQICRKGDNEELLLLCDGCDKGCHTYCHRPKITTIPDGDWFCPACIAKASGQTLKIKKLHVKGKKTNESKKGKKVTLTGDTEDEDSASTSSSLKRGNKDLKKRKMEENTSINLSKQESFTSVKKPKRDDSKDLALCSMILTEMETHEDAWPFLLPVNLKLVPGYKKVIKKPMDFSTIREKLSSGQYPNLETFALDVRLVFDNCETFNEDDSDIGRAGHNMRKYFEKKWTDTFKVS
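Complex of BAZ2B and biotin-H3K14Ac (50 nM apiece) forms over 30 min at RT, then faces library compounds up to 110 uM for another 30 min; AlphaScreen beads added, 20 min dark incubation, luminescence read.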
GCN5L2 inh: GCN5L2 (KAT2A) acetyltransferase inhibition. Q92830. GCN5L2 HAT assay, ThioGlo1 CoA-SH fluorescence. Potency, µM (doses to about 58.9 µM), for the others: at the top dose activity change, negative = inhibition, actives largely listed as inhibitors. 0.21% of 390,000 active; further: potency means the concentration at half of the fitted maximal effect; on the % scale 0 is the no-effect control and ±100 the full control effect
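ThioGlo1-coupled HAT assay: 20nM GCN5L2, 70uM acetyl-CoA, 75uM H3(1-25) peptide, pH 7.5. Fluorescence read at 340/540nm at start and after 20 min at room temperature.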
PI5P4Ka inh: PI5P4K alpha (human) kinase inhibition. PI5P4Kalpha enzyme, ADP-Glo luminescence, 60 min; stronger effect = lower value. max response, %. 1.2% of 330,000 active. AID 652105; active means max response of -50% or lower; inconclusive means between -30% and -50%; inactive means -30% or higher; further: value at the top dose of about 77 µM; on the % scale 0 is the no-effect control and ±100 the full control effect
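qHTS, 1536-well: enzyme/substrate mix, compound by pin tool, 5 microM ATP final; RT 60 min; ADP-Glo reagents 1 (45 min) then 2 (30 min); luminescence.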
PLK1 PBD block: PLK1 (human) polo-box domain binding inhibition. P53350. Plk1 PBD binding of FITC phosphopeptide, fluorescence polarization. Potency, µM, without a hit: max response, negative = inhibition, actives largely listed as inhibitors. 2.8% of 360,000 active; further: potency means the concentration at half of the fitted maximal effect; series mostly up to about 57 µM; on the % scale 0 is the no-effect control and ±100 the full control effect; nearly all actives have a fitted effect of over 65% in size
HP1b binding inh: inhibitors of HP1-beta chromodomain binding to methylated histone tails | AlphaScreen HP1-beta / biotin-H3K9me3 peptide binding | Potency, µM (highest dose often 114 µM), for the others: at the highest dose activity change, negative = inhibition, actives largely listed as inhibitors | 0.56% of 390,000 active | AID 540317; further: potency means the concentration at half of the fitted maximal effect; nearly all actives have a fitted effect of over 70% in size
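Compound inhibition of the preformed complex between 50 nM HP1-beta and 50 nM biotinylated H3K9me3 peptide was read by AlphaScreen. Buffer was PBS pH 7.4 with 0.01% Tween-20. Incubations ran 30 min at room temperature, with 10 ug/mL donor/acceptor beads.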
JMJD2A Tudor: blocks the human JMJD2A Tudor domain. Potency, µM (highest dose often 114 µM), inactives show at the highest dose activity change, negative = inhibition, most hits filed as inhibitors. 4.4% of 390,000 active. O75164. AlphaScreen JMJD2A-Tudor / H3K4me3 peptide binding; further: potency means the concentration at half of the fitted maximal effect; on the % scale 0 is the no-effect control and ±100 the full control effect; nearly all actives have a fitted effect of over 50% in size
* marks the source's active call; other numbers are inactive results; u = inconclusive; x = no result given; ! = not active in a repeat; [ ] = remark or other dose. Rows were chosen to be rich in hits. Some 7% of all compounds tested hit in one or more screens of this group. Unless noted, the call rests on the fitted dose curve; in most records, active means well fitted curve in the direction sought with a large enough effect; inconclusive means small, poorly fitted or top-dose-only effect, or another doubt; inactive means no such curve, though single readings can be large; an effect the other way counts as inactive or inconclusive.

SMILES | BAZ2B block | GCN5L2 inh | PI5P4Ka inh | PLK1 PBD block | HP1b binding inh | JMJD2A Tudor
Cc1cc(C)c2c(=N)c3ccccc3n(CCCCCCCCn3c4ccccc4c(=N)c4c(C)cc(C)nc43)c2n1 | x | x | -66.5* | -7.8% | -4.8% | u
O=C1c2ccccc2C(=O)N1Cc1ccccc1F | 23.4% | -2.4% | -0.2 | -0.5% | 36.1% | 8.6%
O=C1NNC(c2ccccc2)=N/C1=C\c1ccco1 | 70.8µM* | -16.3% | -52.5* | u | -11.8% | u
Cc1cccc(OCC(O)CN2C(C)(C)CC(O)CC2(C)C)c1 (stereo not drawn) | 4.0% | x | -2.7 | 9.47µM* | 4.0% | 0.0%[11.4 µM]
COc1ccc(NS(=O)(=O)c2cc3c(cc2C)N(C)CCO3)c(OC)c1 | 50.1µM* | 57.3% | -2.3 | -0.1% | -9.8% | u
COc1cc(C=C(c2nc3ccccc3s2)c2nc3ccccc3s2)ccc1O | 35.5µM* | -12.9% | 9.3 | -5.2% | u | 44.7µM*
CCc1ccc(NC(=O)CCNC(=O)Cn2cnc3ccccc3c2=O)cc1 | 1.5% | -0.1% | -15.5 | 29.9µM* | 10.0% | 50.1µM*!
COCc1nnc(NC(=O)CCCOc2ccccc2OC)s1 | -5.0% | -0.9% | -16.9 | 26.7µM* | -25.2% | 50.1µM*
COc1cc2c(cc1OC)CN(C(=O)c1ccc3[nH]c(C)c(C)c3c1)CC2 | 50.1µM* | -18.4% | -1.0 | -5.5% | -27.4% | u
Cc1ccc2nc(-c3ccc(O)c(O)c3)cn2c1 | 50.1µM* | 1.0% | -19.1 | u | u | 22.4µM*
CN[C@H](CC(=O)O)C(=O)O | x | -5.3% | 0.5 | -12.8% | -19.8% | 22.4µM*
CCOc1ccc(-c2c(=O)n(OCc3ccccn3)c3ccccc3[n+]2[O-])cc1 | -8.9% | -6.0% | 0.3 | -4.1% | 17.3% | -4.5%
COc1ccc(S(=O)(=O)N2CCN(Cc3ccccc3[N+](=O)[O-])CC2)cc1 | x | x | -4.2 | -15.1% | u | 3.16µM*
Cc1cnc(C(=O)Nc2nnc(C3CC3)s2)cn1 | u | -7.4% | 0.1 | -2.9% | 16.9% | -7.4%
COc1ccc(/C=C2/SC(=O)N(CCNC(=O)C3CC(=O)N(Cc4ccccc4)C3)C2=O)cc1 (stereo not drawn) | x | x | -10.0 | -10.6% | x | x
O=C1OC(/C=C/c2ccccc2)=NC/1=C\c1cccnc1 | -7.4% | -4.6% | -12.7 | -14.5% | 3.1%[57 µM] | 0.7%
CCCCN1CCCC1CNC(=O)c1cc(C#N)c2ccccc2c1OC (stereo not drawn) | -4.1% | -1.5% | x | x | x | x
CCC(C(=O)Nc1nc(C)cs1)c1ccccc1 (stereo not drawn) | 1.9% | -2.4% | -16.4 | 26.7µM* | -14.9% | 50.1µM*
CCOC(=O)c1c(C)oc2ccc(O)c(CN3CCCCC3)c12 | 15.3% | -1.6% | x | 1.8% | 18.8% | -6.3%
O=C1OC(c2ccccc2)(c2ccc(O)cc2)c2ccccc21 (stereo not drawn) | x | x | 1.1 | 2.0% | 10.9%[57 µM] | -18.6%
COc1ccc(-c2nc(S(=O)(=O)c3ccc(C)cc3)c(N3CCCC3)o2)cc1 | -24.5% | -0.7% | u | u | 79.4µM* | u
O=S(=O)(Cc1ccccc1)N1CCN(c2ncccn2)CC1 | -4.9% | -3.6% | 3.1 | 3.8% | 55.5% | -2.8%
CCCn1c(SCC(=O)NC(=O)NC(C)(C)C)n[nH]c1=O | -13.1% | -6.9% | -4.8 | 26.7µM* | 25.5% | -24.2%
CCOC(=O)[C@]12CCCC=C1N(Cc1ccc3c(c1)OCO3)C(=O)[C@H](CC(=O)NCC13CC4CC(CC(C4)C1)C3)C2 | x | x | 2.1 | 2.9% | x | x
Cc1ccc(OCC(=O)NNC(=O)c2ccc(F)c(S(=O)(=O)N3CCOCC3)c2)cc1C | x | x | -0.4 | -7.9% | x | x
SMILES | BAZ2B block | GCN5L2 inh | PI5P4Ka inh | PLK1 PBD block | HP1b binding inh | JMJD2A Tudor
COC(=O)c1ccccc1N(C)S(=O)(=O)c1cc2c3c(c1)CCC(=O)N3CCC2 | -7.7% | -10.7% | -4.1 | -11.9% | 9.3% | -17.2%
O=C(c1ccccc1)c1ccc(OCC(O)CNCc2ccc(F)cc2)cc1 (stereo not drawn) | 35.5µM* | 23.9% | 1.2 | 2.7% | -10.1% | 5.01µM*
Cc1cc(NC(=O)CSc2nc3c(c(-c4cccnc4)c2C#N)CCC3)no1 | 79.4µM* | -6.4% | x | -5.9% | 22.3% | u
Cc1nc(Cl)cc(N/N=C/c2ccc(O)cc2O)n1 | 35.5µM* | -12.3% | -10.7 | -5.2% | 38.5% | u
C/C(CCC(=O)O)=N/Nc1ccc([N+](=O)[O-])cc1[N+](=O)[O-] | u | -5.5% | -5.2 | -7.0% | -5.2% | u
CCOC(=O)c1ccc(CSC(=N)N)o1 | -0.7% | 3.4% | 1.4 | -7.7% | 55.6% | -4.4%[11.4 µM]
COc1ccc(NC(=O)CN(C)C(=O)C2CC(=O)N(CCc3ccc(OC)c(OC)c3)C2)cc1 (stereo not drawn) | x | x | 0.8 | 4.7% | 34.2% | 8.6%
Cc1[nH]c2c(ccc3ccccc32)c1C1C(CCN)C1(C)C (stereo not drawn) | 56.2µM* | -0.2% | -5.4 | 1.7% | -7.0% | 56.2µM*
O=C(NCCCN1CCOCC1)C1CCN(S(=O)(=O)c2cccc(Cl)c2Cl)CC1 | 12.5% | -5.7% | -7.5 | 2.2% | 9.7% | -6.8%
Cc1cc(OC(C)C(=O)NCc2ccccn2)c2c(C)cc(=O)oc2c1 (stereo not drawn) | 0.1% | -11.4% | 4.2 | 26.7µM* | 16.4% | u
Cc1ccc(S(=O)(=O)NN=C2CCN(Cc3ccccc3)CC2)cc1 | -0.1% | 0.1% | 1.0 | -7.9% | 32.7% | -3.8%
COc1cc(O)c(C(CCN2CCOCC2)c2ccc(N(C)C)cc2)c(OC)c1 (stereo not drawn) | 35.5µM* | 1.2% | 11.2 | 3.9% | u | 44.7µM*
CCc1nc2oc3ccccc3c(=O)c2c(=O)n1Cc1ccccc1 | -0.5% | -2.7% | -3.6 | -3.0% | 33.2% | -14.6%
CCn1c(-c2ccc(-c3ccccc3)cc2)c[nH]c1=S | -28.6% | -3.7% | -22.8 | -13.4% | 20.7% | -36.0%
O=C1COc2ccc(S(=O)(=O)CCC(=O)NC3CCCCC3)cc2N1 | 0.4% | -0.6% | -1.4 | -10.9% | 60.4% | -16.0%
CC(C(=O)NC1CCCc2ccccc21)N1C(=O)C2CCCCC2C1=O (stereo not drawn) | -3.8% | -5.9% | 1.7 | -0.5% | 24.0% | -1.0%
NC(=S)NNC(=O)C12CC3CC(CC(C3)C1)C2 | -32.0% | -2.4% | -8.0 | 26.7µM* | 9.2% | -8.6%
